Eleven compounds from PubChem BioAssay (Tox21) can be followed below.

Where “and” joins values, the source holds several entries; their conditions need not be identical. Identical values can stand only once. Results filed as inconclusive are left out. Some structures have more than one record in an assay (separate samples or runs), and their calls can disagree. Calls of active or inactive are those of the source. Unless noted, the call rests on the fitted dose curve; in most records, active means well fitted curve in the direction sought with a large enough effect in the repeat runs; inconclusive means weak or mixed curves; inactive means no such curve, though single readings can be large; an effect the other way counts as inactive or inconclusive.

The nature of assay [1]: qHTS assay for small molecule agonists of the p53 signaling pathway - cell viability (AID 651633; calls by dose curve; further: nearly all actives have a fitted effect of over 30% in size; further: potency means the concentration at half of the fitted maximal effect). In a few lines: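 Viability counter-read: CellTiter-Glo luminescence (30 min, room temperature) in the same p53RE-bla plates. These plates had been exposed to compounds for 16 h at 37 C.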
(In general: Quantitative high-throughput screening tests each substance at several concentrations.)

A short description of assay [2]: qHTS assay for small molecules that induce genotoxicity in human embryonic kidney cells expressing luciferase-tagged ATAD5 - cell viability (AID 651634; calls by dose curve; further: nearly all actives have a fitted effect of over 25% in size; further: potency means the concentration at half of the fitted maximal effect). In a few lines: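 HEK293T cells carrying luciferase-tagged ATAD5, 2,000 cells/well, exposed to compound for 15.5 hr at 37C. Viability read as live-cell protease activity by CellTiter-Fluor fluorescence after 30 min at 37C.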

Assay [3] is described as follows: qHTS assay for small molecule disruptors of the mitochondrial membrane potential (AID 720635). Further: potency means the concentration at half of the fitted maximal effect. In a few lines: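 Mitochondrial membrane potential tracked with Mito-MPS dye, red aggregates (ex 540/em 590 nm) against green monomers (ex 490/em 535 nm). Compound treatment 1 hr at 37C, dye 30 min in HepG2.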
Assay [4] can be described thus: qHTS assay to test for compound auto fluorescence at 590 nm (red) in HepG2 cells (AID 720674). In a few lines: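 Red autofluorescence (Ex/Em 540/590 nm, Rose Bengal sodium equivalents) was measured in HepG2 cells, 2,000 per well in MEM plus 10% FBS, plated overnight at 37 C. Readings were taken 1 hr after adding 23 nL compound or DMSO, at 37 C and 5% CO2.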
A short description of assay [5]: qHTS assay to test for compound auto fluorescence at 535 nm (green) in HepG2 cells (AID 720675).
A short description of assay [6]: qHTS assay to test for compound auto fluorescence at 590 nm (red) in HEK293 cells (AID 720679). In a few lines:
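Red-channel autofluorescence (Ex/Em 540/590 nm; Rose Bengal sodium reference) was measured after overnight 37C, 5% CO2 exposure of attached HEK293 cells, 2,000 per well in medium with 10% dialyzed FBS.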

Assay [7] is described as follows: qHTS assay to test for compound auto fluorescence at 535 nm (green) in HEK293 cells (AID 720680).
The nature of assay [8]: qHTS assay to test for compound auto fluorescence at 460 nm (blue) in HEK293 cell free culture (AID 720681). Further: potency means the concentration at half of the fitted maximal effect. In a few lines:
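Blue fluorescence (Ex 405/Em 460 nm, triamterene-equivalent) was read immediately after pin transfer of compound or DMSO into medium (DMEM, 10% FBS) without cells.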

The nature of assay [9]: qHTS assay to test for compound auto fluorescence at 535 nm (green) in HEK293 cell free culture (AID 720682). In a few lines: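 Steps: dispense DMEM/10% FBS into empty wells; pin in compound or DMSO; measure fluorescence at 485/535 nm. Values are fluorescein equivalents.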
Assay [10] is described as follows: qHTS assay to test for compound auto fluorescence at 590 nm (red) in HEK293 cell free culture (AID 720683). In a few lines:
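Red-channel autofluorescence of compounds in culture medium (DMEM, 10% FBS), no cells, measured at 540/590 nm. Rose Bengal sodium is the reference fluorophore for equivalence.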

Assay [11] in a line: qHTS assay to test for compound auto fluorescence at 590 nm (red) in HepG2 cell free culture (AID 720684). In a few lines: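 Steps: dispense MEM/10% FBS medium, no cells; pin compound or DMSO vehicle; read red channel, Ex/Em 540/590 nm. Output given as Rose Bengal sodium equivalents.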
Assay [12] in a line: qHTS assay to test for compound auto fluorescence at 535 nm (green) in HepG2 cell free culture (AID 720686).
Assay [13] concerns the target Glucocorticoid receptor (Homo sapiens) (UniProt P04150). In words: qHTS assay to identify small molecule agonists of the glucocorticoid receptor (GR) signaling pathway (AID 720691; active means well fitted activation curve with a large enough effect in the signal ratio in the repeat runs, not every such curve was filed as active; the % refers to the signal ratio). In a few lines:
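GR-bla HeLa cells carrying a GRE-driven beta-lactamase reporter, exposed to compounds for 18 h at 37 C. Reporter activation read as fluorescence after 2 h with LiveBLAzer B/G FRET substrate at room temperature.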

Assay [14] is described as follows: qHTS assay for small molecule disruptors of the mitochondrial membrane potential - cell viability (AID 720634; calls by dose curve;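 further: human HepG2 liver cancer cells; series mostly up to about 83 µM; nearly all actives have a fitted effect of over 20% in size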). In a few lines: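 HepG2 cells, 2,000 per well, attached overnight, then treated 1 hr at 37 C, 5% CO2. Viability read as ATP by CellTiter-Glo luminescence after 30 min at room temperature. Read in the same wells as the m-MPI membrane-potential dye assay.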

A short description of assay [15]: qHTS assay to test for compound auto fluorescence at 460 nm (blue) in HEK293 cells (AID 720678). Further: potency means the concentration at half of the fitted maximal effect. In a few lines:
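Blue-channel (Ex/Em 405/460 nm) intensity measured in HEK293 cultures after overnight compound exposure at 37C; signal expressed relative to triamterene. Cells plated 2,000 per well in 10% dialyzed FBS medium and allowed 4-5 hr to attach.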

Assay [16] can be described thus: qHTS assay to test for compound auto fluorescence at 460 nm (blue) in HepG2 cell free culture (AID 720685). In a few lines:
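Compound (23 nL) or DMSO pinned into cell-free MEM with 10% FBS; blue fluorescence read at 405/460 nm excitation/emission, expressed as auto-fluorescence equivalency to triamterene.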

A short description of assay [17]: qHTS assay to test for compound auto fluorescence at 460 nm (blue) in HepG2 cells (AID 720687). In a few lines: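 Blue-channel autofluorescence (Ex/Em 405/460 nm, triamterene-equivalent) was measured after 1 hr compound exposure at 37 C, 5% CO2. Cells were HepG2, plated overnight at 37 C in MEM plus 10% FBS.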
Assay [18] is described as follows: qHTS assay for small molecules that induce genotoxicity in human embryonic kidney cells expressing luciferase-tagged ATAD5 (AID 651632). Further: nearly all actives have a fitted effect of over 15% in size. In a few lines: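 HEK293T cells carrying luciferase-tagged ATAD5 were given compound or DMSO vehicle and incubated 16 hr at 37C, 5% CO2. Luciferase activity was read after 30 min at room temperature with Amplite; a rise signals genotoxic stress.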

In assay [19] the target is Glucocorticoid receptor (Homo sapiens) (UniProt P04150). In words: qHTS assay to identify small molecule antagonists of the glucocorticoid receptor (GR) signaling pathway (AID 720692; active means well fitted inhibition curve with a large enough effect in the signal ratio in the repeat runs, not every such curve was filed as active; the % refers to the signal ratio). In a few lines:
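GR-bla HeLa cells carrying a GRE-driven beta-lactamase reporter received compound after 4 h plating, then dexamethasone (5 nM final). After 18 h at 37C, the FRET substrate was loaded for 2 h at room temperature and fluorescence read.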
Tags describe the fitted curve by direction and shape or compound fluorescence and quenching.

Glucocorticoid receptor (Homo sapiens), sequence (P04150 whole entry, looked up): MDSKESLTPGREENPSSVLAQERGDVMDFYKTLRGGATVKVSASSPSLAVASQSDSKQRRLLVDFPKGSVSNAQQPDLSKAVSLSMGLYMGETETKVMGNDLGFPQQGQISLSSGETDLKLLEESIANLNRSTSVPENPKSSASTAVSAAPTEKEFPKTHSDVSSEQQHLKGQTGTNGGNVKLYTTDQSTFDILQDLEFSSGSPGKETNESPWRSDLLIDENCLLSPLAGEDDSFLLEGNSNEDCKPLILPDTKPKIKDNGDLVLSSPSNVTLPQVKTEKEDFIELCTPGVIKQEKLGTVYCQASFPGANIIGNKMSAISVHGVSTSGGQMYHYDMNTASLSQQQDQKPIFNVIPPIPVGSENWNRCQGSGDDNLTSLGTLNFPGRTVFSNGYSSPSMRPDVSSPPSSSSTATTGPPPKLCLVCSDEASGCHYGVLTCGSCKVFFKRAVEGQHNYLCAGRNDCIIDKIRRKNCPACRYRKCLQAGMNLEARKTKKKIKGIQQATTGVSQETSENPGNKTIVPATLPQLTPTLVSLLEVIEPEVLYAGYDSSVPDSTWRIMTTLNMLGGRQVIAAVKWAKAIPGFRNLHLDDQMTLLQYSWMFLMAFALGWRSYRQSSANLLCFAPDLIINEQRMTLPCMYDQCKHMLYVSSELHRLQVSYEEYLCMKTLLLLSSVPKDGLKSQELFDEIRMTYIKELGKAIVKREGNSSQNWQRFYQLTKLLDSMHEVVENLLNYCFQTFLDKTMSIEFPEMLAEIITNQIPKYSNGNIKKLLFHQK

Turning to `O=c1oc2cc(O)ccc2c2oc3cc(O)ccc3c12`, the Potency entry in [1], in assay [2], in [4], in assay [5], in assay [6] and in [7] was “inactive” in each case. Besides, the Potency entry in [9], in assay [10], in assay [11], in [12] and in assay [13] was “inactive” each time. Moreover, the figures for the Potency in assay [3] and in assay [8] were 58.6 µM (active) and 5.01 µM (active), respectively.
In the case of `Nc1nc(-c2ccccc2)cs1`, the Potency result in [1], in [2], in assay [14], in assay [4], in [5] and in assay [15] was “inactive” throughout. Further, the Potency entry in [6], in [8], in assay [9], in assay [10], in assay [11] and in assay [16] was “inactive” in each case. Besides, the Potency result in [12], in assay [17] and in [13] was “inactive” in each case.
On to `C#CC1(O)CC[C@H]2[C@@H]3CCC4=CCCC[C@@H]4[C@H]3CC[C@@]21C` (stereo partly drawn), for which the Potency entry in assay [1] was “inactive and 68.6 µM (active)”; in assay [3], 9.02 µM (active) and 17.2 µM (active). Moreover, the Potency result in assay [2], in assay [14], in assay [4], in [5], in [15] and in assay [6] was “inactive” throughout. For the same compound, the Potency result in [7], in assay [8], in [9], in assay [10], in assay [11] and in [16] was “inactive” each time. For the same compound, the Potency result in [12], in assay [17] and in [13] was “inactive” throughout.
For `CC(C)NC[C@@H](O)COc1ccc(CC(N)=O)cc1`, the Potency result in assay [1], in [2], in [14], in [3], in assay [4] and in assay [5] was “inactive” each time. Besides, the Potency result in assay [15], in assay [6], in [7], in assay [8], in assay [9] and in assay [10] was “inactive” each time. Further, the Potency entry in assay [11], in [16], in assay [12] and in assay [17] was “inactive” in each case.
`O=C1CCc2ccc(OCCCCN3CCN(c4cccc(Cl)c4Cl)CC3)cc2N1`: the Potency in assay [1] is 23.7 µM (active). Besides, the Potency entry in assay [2], in [4], in assay [5], in [15], in assay [6] and in assay [8] was “inactive” throughout. Besides, the Potency result in [9], in [10], in assay [11], in assay [16], in assay [12] and in assay [17] was “inactive” in each case. The Potency result in assay [13] was “inactive”.
As for `CCCCCCCCCCCCOCCOCCOCCOCCOCCOCCOCCOCCOCCO`, the Potency is 26.6 µM (active) in assay [1] and 19.7 µM (active) in [3]. Also, the Potency result in assay [4], in assay [5], in [15], in [6], in [8] and in assay [9] was “inactive” each time. Also, the Potency result in assay [10], in assay [11], in assay [12] and in assay [17] was “inactive” each time.
Turning to `O=C(c1ccc(O)c(O)c1)c1ccc(O)cc1O`, the Potency result in [18], in [14], in assay [4], in assay [5], in assay [6] and in assay [9] was “inactive” in each case. For the same compound, the Potency entry in assay [10], in [11], in assay [16], in assay [12], in [17] and in assay [13] was “inactive” in each case. In addition, the Potency is 3.85 µM (active) in [3], 31.6 µM [fluorescent] (active) in assay [15] and 35.5 µM (active) in assay [8].
Consider `CC[C@H](C)COC(=O)/C=C/c1ccc(N=Cc2ccc(OC)cc2)cc1`, for which the Potency result in assay [1], in [2], in [4], in assay [5], in assay [15] and in assay [6] was “inactive” in each case. In addition, the Potency result in assay [7], in assay [8], in [9], in [10], in assay [11] and in [16] was “inactive” each time. Also, the Potency entry in [12], in assay [17], in [13] and in assay [19] was “inactive” each time. Further, in assay [3], the Potency is 30.6 µM (active).
For the compound `C=C(CC)C(=O)c1ccc(OCC(=O)O)c(Cl)c1Cl`, the Potency entry in assay [18], in assay [2], in assay [4], in assay [5], in [6] and in assay [7] was “inactive” each time. The Potency result in assay [8], in [9], in assay [10], in assay [11], in assay [16] and in [12] was “inactive” throughout. For the same compound, the Potency entry in [17] and in [13] was “inactive” throughout.
For the compound `CC(C(=O)O)c1ccc2c(c1)[nH]c1ccc(Cl)cc12` (stereo not drawn), the Potency entry in assay [1], in assay [2], in assay [14], in assay [4], in [5] and in assay [15] was “inactive” each time. For the same compound, the Potency entry in assay [6], in assay [8], in assay [9], in [10], in [11] and in assay [16] was “inactive” each time. Besides, the Potency result in assay [12], in assay [17], in assay [13] and in assay [19] was “inactive” each time.
For `CCCCCCCCCCCCCC[N+](C)(C)Cc1ccccc1`, the Potency in assay [1] was 23.7 µM (active) and 69.6 µM (active); in assay [2], 69.6 µM (active); in assay [3] it was 11.9 µM (active) and 27.7 µM (active). The Potency entry in [4], in [5], in [15], in [6], in [7] and in assay [8] was “inactive” in each case. In addition, the Potency entry in [9], in [10], in [11], in [12] and in assay [17] was “inactive” in each case.
